Screening results (PubChem)
FLuc counter = qHTS profiling assay for firefly luciferase inhibitor/activator using purifed enzyme and Km concentrations of substrates (counterscreen for miR-21 project) | Luciferin 4-monooxygenase (Photinus pyralis), P08659 | purified FLuc, Km substrates, luminescence inhibition | Potency, µM (series often up to 57.5 µM), inactives show at the highest dose activity change, negative = inhibition, usual class: inhibitors | 360,000 compounds, 6.9% hits;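 further: plate controls were vehicle for no effect and reference inhibitor for full effect; nearly all actives have a fitted effect of over 55% in size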
Target sequence (P08659 whole entry, looked up): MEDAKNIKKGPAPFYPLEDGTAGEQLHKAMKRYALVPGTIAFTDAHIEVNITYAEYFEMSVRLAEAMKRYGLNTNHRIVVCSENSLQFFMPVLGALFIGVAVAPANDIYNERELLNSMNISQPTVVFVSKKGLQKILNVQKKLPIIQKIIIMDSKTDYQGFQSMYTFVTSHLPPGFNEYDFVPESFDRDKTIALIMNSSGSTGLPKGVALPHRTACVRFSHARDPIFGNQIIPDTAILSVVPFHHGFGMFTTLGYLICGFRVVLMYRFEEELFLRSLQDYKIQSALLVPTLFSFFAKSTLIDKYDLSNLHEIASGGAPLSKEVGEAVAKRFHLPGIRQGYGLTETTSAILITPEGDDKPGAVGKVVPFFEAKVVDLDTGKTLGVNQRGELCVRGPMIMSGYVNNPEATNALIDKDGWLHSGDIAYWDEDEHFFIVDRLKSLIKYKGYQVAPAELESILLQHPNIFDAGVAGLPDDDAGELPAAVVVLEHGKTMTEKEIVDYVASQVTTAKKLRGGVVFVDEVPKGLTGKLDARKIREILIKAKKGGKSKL
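Purified P. pyralis luciferase (10nM final) with 10uM D-luciferin and 10uM ATP (Km levels) in 50mM Tris acetate pH 7.5, 10mM Mg acetate, 0.01% Tween-20, 0.05% BSA; qHTS 6-point titration, ~60 µM downward; luminescence read.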
Rab9 promoter act = qHTS Assay for Rab9 Promoter Activators | Potency, µM (series often up to 9.22 µM), for inactives: at the top dose activation, negative = inhibition, usual class: activators | Huh7 Rab9 promoter-luciferase reporter, luminescence, 24 h | 320,000 compounds, 2.8% hits; further: % of control where 0% means no effect; nearly all actives have a fitted effect of over 60% in size
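Huh7 cells stably carrying Rab9 promoter–luciferase reporter, plated 1500 cells/well, compound added after 2 h and incubated 24 h at 37 °C; luciferase luminescence then read after 10 min with detection reagent.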
NPC1 prom act = qHTS Assay for NPC1 Promoter Activators; Huh7 NPC1 promoter luciferase reporter, 24 h; Potency, µM (titrated, usually from 9.22 µM), for inactives: at the highest dose activation, most hits filed as activators; 320,000 compounds, 2.4% hits; further: % of control where 0% means no effect; nearly all actives have a fitted effect of over 60% in size
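In 1536-well qHTS, Huh7 cells harboring an NPC1 promoter–luciferase construct received compound for 24 h; activation was quantified by luminescence following luciferase reagent addition.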
ELG1 repair inh = qHTS screen for small molecules that inhibit ELG1-dependent DNA repair in human embryonic kidney (HEK293T) cells expressing luciferase-tagged ELG1; 330,000 compounds, 2.3% hits; Potency, µM (titrated, usually from 46.1 µM), inactives show at the highest dose activity change, negative = inhibition, most hits filed as inhibitors; HEK293T ELG1-luciferase reporter, luminescence, 16 h; DNA damage induced by 5-fluorouridine; AID 504467, 2011; further: on the % scale 0 is the no-effect control and ±100 the full control effect; nearly all actives have a fitted effect of over 55% in size
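Reporter activity after DNA damage by 5-fluorouridine is monitored. Compound-treated cells incubate 16 hr at 37 °C, then ONE-Glo is added for 30 min before luminescence reading.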
SMN2 splice up = qHTS Assay for Enhancers of SMN2 Splice Variant Expression; HEK293 SMN2-luciferase splicing reporter, luminescence, 30-36 h; Potency, µM (titrated, usually from 46.1 µM), without a hit: top-dose activity change, positive = activation, most hits filed as activators; 210,000 compounds, 2.8% hits; further: % of control where 0% means no effect; nearly all actives have a fitted effect of over 55% in size
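qHTS luciferase splicing reporter: luminescence rises when SMN2 exon 7 is included in transfected HEK293 cells. Compound exposure lasted 30-36 h at 37C, with 4.5 mM final sodium butyrate as control, followed by a ONE-Glo read.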
ELG1 genotoxic = qHTS screen for small molecules that induce genotoxicity in human embryonic kidney (HEK293T) cells expressing luciferase-tagged ELG1; HEK293T ELG1-luciferase reporter, luminescence, 16 h; Potency, µM (top dose mostly 46 µM), inactives show top-dose activity change, positive = activation, hits mostly activators; 330,000 compounds, 1.3% hits; AID 504466, 2011; further: % of control where 0% means no effect; nearly all actives have a fitted effect of over 60% in size
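Quantitative HTS format in 1536-well plates. HEK293T ELG1-luciferase reporter cells receive test compound and are incubated 16 hr at 37 °C, 5% CO2; ONE-Glo added, 30 min room temperature, then luminescence read.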
Active calls of the source: *; ? = inconclusive; / = no result given. The list is not random: actives were taken first. Their share in the collection is about 9.2%. The call rests on the fitted dose curve; in most records, active means well fitted curve in the direction sought with a large enough effect; inconclusive means small, poorly fitted or top-dose-only effect, or another doubt; inactive means no such curve, though single readings can be large; an effect the other way counts as inactive or inconclusive. Potency means the concentration at half of the fitted maximal effect.

SMILES	FLuc counter	Rab9 promoter act	NPC1 prom act	ELG1 repair inh	SMN2 splice up	ELG1 genotoxic
Cc1ccc2nc(-c3ccccc3)cc(C(=O)NCCCn3ccnc3)c2c1	21µM*	0%	1%	-3%	/	-2%
O=S(=O)(c1ccccc1F)N1CCN(c2nc(-c3cccnc3)nc3ccccc23)CC1	5%	-5%	-7%	18µM*	/	-5%
Brc1cc2c(cc1Br)OCCOCCOCCOCCO2	2%	-2%	-2%	-9%	-9%	-14%
CC(C)(C)c1ccc(NC(=O)Nc2ccc(F)cc2)cc1	2.4µM*	2.5µM*	1.8µM*	?	13µM*	?
Cn1c(CNC(=O)CNC(=O)c2ccc(F)cc2)cc(=O)n(C)c1=O	-1%	0%	-10%	8%	/	0%
O=C(NCc1ccccc1)C1=C[C@@H](C2CC2)C[C@@H](OCCCCO)O1	0%	5%	5%	2%	/	4%
O=C(/C=C/c1ccc(O)c(O)c1)OC1C[C@](O)(C(=O)O)C[C@@H](O)[C@H]1O (stereo not given in full)	/	/	/	/	6%	/
Nc1nn(-c2cccc(F)n2)cc1-c1ccc(Cl)cc1	0.95µM*	0.45µM*	2.5µM*	?	18µM*	1.2µM*
O=C(CNS(=O)(=O)c1ccc(Cl)cc1)N1CCN(c2ccc(F)cc2)CC1	/	/	/	23µM*	/	-7%
COc1cccc(C(=O)CN2CCN(S(=O)(=O)c3cccc([N+](=O)[O-])c3)CC2)c1	0%	-8%	2%	21%	-7%	1%
CCOC(=O)c1oc2ccc3c(c2c1C)C(=O)CC1(CCN(C(=O)OCC)CC1)O3	1%	-5%	2%	21µM*	-47%	-15%
COc1ccc(/C=N/NC(=O)CSc2ccccn2)cc1OC	19µM*	20%	13%	?	/	9%
O=C1CCCc2nc3c(cc21)C(O)Oc1c-3ccc2ccccc12 (stereo not given)	-11%	1.1µM*	3.2µM*	?	25%	?
Cc1ccc(C(=O)CCC2CCCCC2=O)cc1 (stereo not given)	13µM*	?	?	?	-7%	21µM*
COc1ccc(/C=N/NC(=S)SC)cc1OC	11µM*	-3%	-3%	13%	-3%	3%
O=C(NCC1CCCO1)c1ccc(NS(=O)(=O)c2ccccc2)cc1 (stereo not given)	7%	-10%	0%	14%	/	4%
Cn1c(=O)n(C)c2cc(N3CCOCC3)c(NC(=O)c3c(F)cccc3F)cc21	0%	/	/	/	2%	/
Cc1ccccc1/C=N/Nc1ccnc2cc(Cl)ccc12	?	1%	2%	?	-15%	-5%
Cc1ccc(SCC(=O)OCC(=O)N(CC(C)C)c2c(N)n(Cc3ccccc3)c(=O)[nH]c2=O)c(C)c1	2%	0%	-3%	7%	/	1%
Nc1ccc2nc(N3CCOCC3)sc2c1	?	2µM*	?	?	16µM*	?
C=CCc1cccc2cc(C(=O)N3CCN(c4ccccn4)CC3)c(=O)oc12	0%	-6%	-4%	-5%	/	-5%
COCCN1C(=O)N(c2cccc(C)c2)C(=O)C1CC(=O)Nc1ccc(OC)cc1 (stereo not given)	-1%	0%	-5%	7%	/	1%
COc1cc(/C=N/NC(=O)c2ccc3nc[nH]c3c2)ccc1O	?	-9%	-6%	-10%	/	-1%
COc1ccc(Cl)cc1-n1cc(-c2ccccc2)nc1SCC(=O)Nc1ccc(C)cc1	-2%	/	/	/	/	/
Cc1nc(/C=C/c2ccccc2)cc(/C=C/c2ccccc2)n1	19µM*	2%	1%	18%	24%	?
SMILES	FLuc counter	Rab9 promoter act	NPC1 prom act	ELG1 repair inh	SMN2 splice up	ELG1 genotoxic
CCCCCC1=C2CNC(CCC)(C(=O)OC)C=C2C(C)C1=O (stereo not given)	/	/	/	/	-25%	/
COc1ccc(NC(=O)c2ccccc2C)cc1	9.5µM*	3.2µM*	1.4µM*	?	/	?
O=C(CCSCCc1ccccn1)Nc1ccccc1C(F)(F)F	-5%	/	/	/	/	/
Cc1ccccc1Cn1nnc(-c2cccc(C(=O)O)c2)n1	4.3µM*	0.79µM*	0.45µM*	?	7.9µM*	1.6µM*
COc1ccc(/C(C)=N/N2C(=O)c3ccccc3NC2c2ccc(O)c(OC)c2)cc1 (stereo not given)	13µM*	?	16%	?	/	?
COc1ccc(C(=O)Nc2ccccc2C(=O)Nc2ccc(C(=O)O)cc2)cc1	0.76µM*	?	?	?	/	?
O=C(Nc1cc(N2CCOCC2)ncn1)c1ccc(F)cc1	?	?	14%	?	/	6%
O=C(Nc1ccccn1)c1cc(-c2cccc(Cl)c2)nc2ccccc12	-17%	-4%	-2%	18µM*	-7%	-15%
COc1cc(NC(=O)CCc2nc3cccnc3n2Cc2cccs2)cc(OC)c1OC	-11%	/	/	/	-8%	/
COc1cccc(C(=O)Nc2cc3c(cc2Cl)OCCCO3)c1	3µM*	1.8µM*	3.2µM*	?	10µM*	?
Cc1ccc(N2C(=O)CS(=O)C(c3ccccc3)C2=O)cc1C (stereo not given)	12µM*	11%	4%	13%	-3%	13%
COc1ccc(S(=O)(=O)N(C(C)=O)c2ccc(OC(C)=O)c3ccccc23)cc1[N+](=O)[O-]	0%	-3%	-1%	15µM*	/	-14%
CCOC(=O)c1c(C)[nH]c(NC(=O)NNC(=O)c2ccccc2Cl)c1C	/	-3%	1%	0%	/	0%
O=C(Nc1ccccc1F)c1cc(S(=O)(=O)N2CCOCC2)ccc1N1CCOCC1	-1%	-2%	-8%	-8%	/	0%
COc1ccc(NC(=O)c2cc(-c3ccccc3Cl)on2)cc1OC	7.6µM*	14%	14%	?	/	7%
Cc1cccc(C(=O)Nc2ccc3ccccc3c2)c1	2.4µM*	0.63µM*	?	?	/	?
CC1(C(=O)NCCN2CCOCC2)C=CCN1C(=O)c1ccccc1 (stereo not given)	24µM*	28%	12%	?	?	17%
O=C(N/N=C/c1cccnc1)c1cc(O)c(O)c(O)c1	-19%	5%	0%	16%	/	1%
COc1ccc(/C=N/Nc2nc(C)nc(N)n2)cc1	17µM*	23%	13%	?	/	12%
Cc1ccc(/C=C/C(=O)N2CCCC(C)C2)cc1 (stereo not given)	3µM*	2.2µM*	1.3µM*	?	1.1µM*	9.2µM*
COc1cc(OC)c(C2=NOC(C(=O)O)C2)cc1Cl (stereo not given)	-1%	-3%	-7%	1%	4%	1%
COc1ccccc1N(C)S(=O)(=O)c1ccc(C(=O)N(C)Cc2ccc(OC(F)F)cc2)cc1	-1%	-10%	-6%	16µM*	/	-9%
COc1ccc(-c2n[nH]c(=S)n2-c2ccc(C)cc2)cc1OC	-2%	3%	-8%	17%	/	15%
